Assay results from PubChem BioAssay (NCATS).
Inconclusive results are not listed. Entries that show only a call come without a potency. A number with no mark means an inactive call. The source made the active and inactive calls. Unless noted, the call rests on the fitted dose curve; in most records, active means well fitted curve in the direction sought with a large enough effect; inconclusive means small, poorly fitted or top-dose-only effect, or another doubt; inactive means no such curve, though single readings can be large; an effect the other way counts as inactive or inconclusive.

Experiments:
[1] = qHTS for Inhibitors of Plasmodium falciparum (DD2) proliferation (AID 504314); further: potency means the concentration at half of the fitted maximal effect;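 on activity, negative = inhibition: parasite DNA measured by SYBR Green fluorescence after red cell lysis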
Summary of the method: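 Normalization used 0.29 uM artemisinin as full inhibition and DMSO as baseline. Parasitized erythrocytes were exposed to compounds for 72 h (37C, 5% CO2), then lysed with saponin/Triton buffer containing SYBR Green I.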

[2] = qHTS for Inhibitors of Plasmodium falciparum (GB4) proliferation (AID 504315); further: nearly all actives have a fitted effect of over 50% in size; further: potency means the concentration at half of the fitted maximal effect
Summary of the method: (§1)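 Parasite growth measured as SYBR Green DNA fluorescence (ex 485, em 535 nm) after overnight lysis following 72 h culture at 37 °C, 0.3% parasitemia, 2.5% hematocrit. Values normalized against DMSO and 0.29 uM artemisinin controls, with plate-stack correction.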

[3] = qHTS for Inhibitors of Plasmodium falciparum (7G8) proliferation (AID 504316); further: nearly all actives have a fitted effect of over 65% in size; further: potency means the concentration at half of the fitted maximal effect
Summary of the method: as §1

[4] = qHTS for Inhibitors of Plasmodium falciparum (HB3) proliferation (AID 504318); further: nearly all actives have a fitted effect of over 60% in size; further: potency means the concentration at half of the fitted maximal effect
Summary of the method: as §1

[5] = qHTS for Inhibitors of Plasmodium falciparum (CP250) proliferation (AID 504320); further: potency means the concentration at half of the fitted maximal effect
Summary of the method: as §1

[6] = target: Atrial natriuretic peptide receptor 1 (Homo sapiens) (UniProt P16066); assay: Natriuretic polypeptide receptor (hNpr1) antagonism - Pilot CMLD screen (AID 1347052; calls by dose curve;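 further: HEK293 cells with hNpr1 stimulated by hNppA peptide at 0.1 nM; cGMP level read as GloSensor luciferase luminescence after agonist stimulation; series mostly up to about 9.2 µM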)
Atrial natriuretic peptide receptor 1 (Homo sapiens), sequence (P16066 whole entry, looked up): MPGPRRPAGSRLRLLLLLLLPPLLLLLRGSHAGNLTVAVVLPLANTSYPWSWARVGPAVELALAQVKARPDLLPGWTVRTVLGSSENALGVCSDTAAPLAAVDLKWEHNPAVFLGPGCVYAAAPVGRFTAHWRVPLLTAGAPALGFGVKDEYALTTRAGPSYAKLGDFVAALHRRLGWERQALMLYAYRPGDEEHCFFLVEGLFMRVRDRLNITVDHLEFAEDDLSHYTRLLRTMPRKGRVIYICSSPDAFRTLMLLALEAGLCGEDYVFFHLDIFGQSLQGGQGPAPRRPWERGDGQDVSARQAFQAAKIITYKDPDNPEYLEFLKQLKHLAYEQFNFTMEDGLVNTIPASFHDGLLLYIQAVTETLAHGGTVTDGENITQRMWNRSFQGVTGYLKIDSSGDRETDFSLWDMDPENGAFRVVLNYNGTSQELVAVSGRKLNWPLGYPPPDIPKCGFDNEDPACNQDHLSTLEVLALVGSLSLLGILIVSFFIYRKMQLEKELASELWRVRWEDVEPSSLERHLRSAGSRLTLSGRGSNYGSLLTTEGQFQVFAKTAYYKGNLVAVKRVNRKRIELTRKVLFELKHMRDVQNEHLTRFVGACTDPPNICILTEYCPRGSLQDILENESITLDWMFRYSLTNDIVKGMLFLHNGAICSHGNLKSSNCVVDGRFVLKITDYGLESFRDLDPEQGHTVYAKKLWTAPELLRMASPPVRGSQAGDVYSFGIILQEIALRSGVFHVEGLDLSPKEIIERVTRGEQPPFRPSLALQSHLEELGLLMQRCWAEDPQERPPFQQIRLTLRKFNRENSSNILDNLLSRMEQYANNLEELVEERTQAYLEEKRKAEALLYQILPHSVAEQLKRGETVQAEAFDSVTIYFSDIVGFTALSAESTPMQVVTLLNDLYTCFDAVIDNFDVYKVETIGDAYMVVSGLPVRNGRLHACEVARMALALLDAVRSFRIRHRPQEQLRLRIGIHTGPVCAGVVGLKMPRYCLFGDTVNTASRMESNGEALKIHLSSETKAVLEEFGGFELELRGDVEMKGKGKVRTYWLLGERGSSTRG

Compound	Potency [1]	Potency [2]	Potency [3]	Potency [4]	Potency [5]	Potency [6]	activity, negative = inhibition [1]
COC1=C[C@H](C(=O)NCc2ccccc2)[C@@]2(C)Cc3ccccc3[C@@H]2CC1=O	inactive	inactive	inactive	inactive	inactive	inactive	
C[C@H]1Cc2c(COc3ccccc3)nc3c(c2CO1)CN(C(=O)c1cccnc1)CC3		inactive	inactive	inactive	inactive	inactive	0.654% [at 1.12 µM]
C=C(C(=O)OCC)C(=O)c1ccccc1	inactive	inactive	inactive	inactive	inactive	inactive	
C=CCOC(=O)NC(c1ccc(F)c(F)c1)S(=O)(=O)c1ccc(Cl)cc1 (stereo unspecified)	inactive	inactive	inactive	inactive	inactive	inactive	
COc1ccc2c(c1)O[C@H](c1ccc3c(c1)OCO3)[C@@H](OC(=O)NCc1ccc3c(c1)OCO3)C2=O	inactive	inactive	inactive	inactive	inactive	inactive	
COC(=O)[C@H](Cc1ccccc1)NC(=O)O[C@@H]1C(=O)c2cc(Br)ccc2O[C@H]1c1ccc2c(c1)OCO2	inactive	inactive	inactive	inactive	inactive	inactive	
Cc1ccc(C(O)C2=CCCC2=O)cc1 (stereo unspecified)	inactive	inactive	inactive	inactive	inactive	inactive	
CCN(CC)CCCN=C1NC(c2cccc(C(F)(F)F)c2)C(C(=O)OC)=C(C)N1CC (stereo unspecified)	inactive	inactive	inactive	inactive	inactive	inactive	
C#CCN1C(=O)CC[C@@]23C1=NC(C(=O)OC)=C(C(=O)OC)[C@@H]2N(C)c1ccccc13	inactive	inactive	inactive	inactive	inactive	inactive	
CSc1nnc2c(n1)C[C@H](c1ccccc1)[C@@H](C)[C@@H](C(=O)N1CCCC1)C2	inactive	inactive	inactive	inactive	inactive	inactive	
CCN1C(=NCCc2c[nH]c3ccccc23)NC(c2ccccc2)C(C(=O)OC)=C1C (stereo unspecified)	inactive	inactive	inactive	inactive	inactive	inactive	
CCOC(=O)CNC(=O)O[C@H]1C(=O)c2ccc(OC)cc2O[C@@H]1c1ccc2c(c1)OCO2	inactive	inactive	inactive	inactive	inactive	inactive	
C#CC1(O)C(OC)=CC2C(=O)C1C(c1ccccc1)C2C (stereo unspecified)	inactive	inactive	inactive	inactive	inactive	inactive	
COc1ccc(OC[C@@H]2CC3[C@@H](CC[C@@H](C)[C@H]3c3ccc(Br)cc3)C(=O)O2)cc1 (stereo partly specified)	inactive	inactive	inactive	inactive	inactive	inactive	
O=C1[C@H]2[C@@H]3[C@@H](O)[C@H](O)CC(=NOCc4ccccc4)[C@@H]3CC[C@H]2C(=O)N1C1CCCCC1	inactive	inactive	inactive	inactive	inactive	inactive	
CC(C)CON=C1C[C@@H](O)[C@@H](O)[C@@H]2[C@H]3C(=O)N(c4ccc(F)cc4F)C(=O)[C@@H]3CC[C@H]12	inactive	inactive	inactive	inactive	inactive	inactive	
CCCCc1nc2c(c3c1C[C@H](C)OC3)CN(S(=O)(=O)c1ccc(C)cc1)CC2	inactive	inactive	inactive	inactive	inactive	inactive	
COC(=O)CCC(=O)OC1(C)C(=O)C=C2C=C(C3CC3)N(Cc3ccco3)C=C2C1=O (stereo unspecified)		inactive	inactive	inactive	inactive	inactive	0.997% [at 1.12 µM]
COc1cc2c(cc1OC)[C@@H]1O[C@](c3ccsc3)(C2)OC2=C1C(=O)OC1(CCCCC1)C2	inactive	inactive	inactive	inactive	inactive	inactive	
C#CCN1C(=O)CC[C@@]23C1=NC(C(=O)OC)=C(C(=O)OC)[C@@H]2N(Cc1ccccc1)c1ccccc13	inactive	inactive	inactive	inactive	inactive	inactive	
CCC(=O)OC1(C)C(=O)C=C2C=C(c3ccc(C#N)cc3)OC=C2C1=O (stereo unspecified)	inactive	inactive	inactive	inactive	inactive	inactive	
CC#CCN1c2ccccc2[C@]23CCC(=O)N(Cc4cccc(C(F)(F)F)c4)C2=NC(C(=O)OC)=C(C(=O)OC)[C@H]13	inactive	inactive	inactive	inactive	inactive	inactive	
COCCN1C(=O)NC(c2cccc(C(F)(F)F)c2)C(C(C)=O)=C1C (stereo unspecified)	inactive	inactive	inactive	inactive	inactive	inactive	
CC(=O)OC[C@H]1O[C@H](CCON=C[C@@H](C)[C@H](OCc2ccccc2)C(C)C)C=C[C@@H]1OC(C)=O	inactive	inactive	inactive	inactive	inactive	inactive	
OC[C@H]1O[C@H](c2ccccc2)C=C[C@H]1O	inactive	inactive	inactive	inactive	inactive	inactive	
Cc1cc2c(c(=O)n1Cc1ccccc1)[C@H]1O[C@](CCCCN3C(=O)c4ccccc4C3=O)(Cc3c1ccc1ccccc31)O2	1690 nM (active)	1510 nM (active)	1510 nM (active)	1510 nM (active)	1690 nM (active)	inactive	

Compound	Potency [1]	Potency [2]	Potency [3]	Potency [4]	Potency [5]	Potency [6]	activity, negative = inhibition [1]
CCN1C(=O)NC(c2cccs2)C(C(C)=O)=C1C (stereo unspecified)	inactive	inactive	inactive	inactive	inactive	inactive	
COc1cccc([C@@H]2Oc3ccc(OC)cc3[C@H](O)[C@@H]2O)c1	inactive	inactive	inactive	inactive	inactive	inactive	
COCCN1C=C2C(=O)C(C)(OC(=O)c3cccs3)C(=O)C=C2C=C1CCCC(=O)OC (stereo unspecified)	inactive	inactive	inactive	inactive	inactive	inactive	
CCN1C(=O)[C@@H]2[C@H]3[C@H](O)[C@H](O)CC(=NO[C@H](C)c4cn([C@@H]5COC[C@@H]5O)nn4)[C@@H]3CC[C@H]2C1=O	inactive	inactive	inactive	inactive	inactive	inactive	
C[C@@H](ON=C1[C@H]2CCn3c(=O)n(-c4ccccc4)c(=O)n3[C@@H]2[C@H](O)[C@@H]2O[C@H]12)c1cn([C@@H]2COC[C@@H]2O)nn1	inactive	inactive	inactive	inactive	inactive	inactive	
CCCCC1=CC2=C(c3ccco3)C(=O)C(C)(OC(=O)c3ccc(OC)cc3)C(=O)C2=CN1Cc1ccc(OC)cc1 (stereo unspecified)		inactive	inactive	inactive	inactive	inactive	1.26% [at 1.12 µM]
CC(=O)[C@H]1[C@H](CCc2ccccc2)NC(=O)N(Cc2ccccc2)[C@@H]1C	inactive	inactive	inactive	inactive	inactive	inactive	
O=C1c2ccccc2C(=O)N1CCCC[C@]12Cc3c(ccc4ccccc34)[C@H](O1)c1c(cc(-c3ccccc3)oc1=O)O2	753 nM (active)	536 nM (active)	379 nM (active)	536 nM (active)	1510 nM (active)	inactive	
C=COCCN1C=C(C(=O)OCC)C(c2ccccc2)NC1=O (stereo unspecified)	inactive	inactive	inactive	inactive	inactive	inactive	
C=C(CCN1C=C(C(=O)OCC)C(c2ccccc2)NC1=O)OC (stereo unspecified)	inactive	inactive	inactive	inactive	inactive	inactive	
COC(=O)CC=C1c2ccccc2[C@@H](OC)[C@@H]1C	inactive	inactive	inactive	inactive	inactive	inactive	
COc1cccc2c1[C@H](C=Cc1ccccc1)[C@@H]([C@H](O)COC(C)=O)OC2	inactive	inactive	inactive	inactive	inactive	inactive	
COc1ccc(-c2nc(-c3ccccc3)oc2Nc2c(C)cccc2C)cc1	inactive	inactive	inactive	inactive	inactive	inactive	
C[C@H]1Cc2c(-c3ccccc3)nc3c(c2CO1)CN(S(=O)(=O)c1ccc(Cl)c2nonc12)CC3	inactive	inactive	inactive	inactive	inactive	inactive	
COC(=O)C1=C(C(=O)OC)[C@@H]2N(C)c3ccccc3[C@@]23C[C@@H](C(=O)OC)N(C(=O)c2cccs2)C3=N1	inactive	inactive	inactive	inactive	inactive	inactive	
CCCC[C@]12Cc3cc(C#N)ccc3[C@H](O1)c1c(c3cc(F)ccc3oc1=O)O2	inactive	inactive	inactive	inactive	inactive	inactive	
CC(=O)OC[C@H]1O[C@H](C#Cc2ccc(F)cc2F)C=C[C@H]1OC(C)=O	inactive	inactive	inactive	inactive	inactive	inactive	
C=CCOC(=O)NC(CC(=Nc1ccc(OC)cc1)C(=O)OC)c1ccccc1 (stereo unspecified)	inactive	inactive	inactive	inactive	inactive	inactive	
CCN1C(=O)NC(c2ccco2)C(C(C)=O)=C1C (stereo unspecified)	inactive	inactive	inactive	inactive	inactive	inactive	
CC(=O)OC[C@H]1O[C@H](CC=NOC[C@@H](C)[C@H](OCc2ccccc2)C(C)C)C=C[C@@H]1OC(C)=O	inactive	inactive	inactive	inactive	inactive	inactive	
O[C@@H]1CO[C@@H](C=Cc2ccccc2)[C@H]1OCc1cccc(Br)c1	inactive	inactive	inactive	inactive	inactive	inactive	
COC(=O)C1=C(C)N(Cc2ccccc2)C(=O)NC1c1ccccc1 (stereo unspecified)	inactive	inactive	inactive	inactive	inactive	inactive	
CC(C)OC(=O)[C@H]1O[C@H](CCCCOCc2ccccc2)[C@@H](C)[C@H]2O[C@H]21	inactive	inactive	inactive	inactive	inactive	inactive	
COC(=O)c1ccc(CN2C(=O)[C@]3(OCCC=C[C@@H]3C)c3c(Br)cccc32)cc1	inactive	inactive	inactive	inactive	inactive	inactive	
CCCCS(=O)(=O)N1C2=NC3=C(C(=O)N(CCOC)C3=O)C3N(C)c4ccccc4[C@]23C[C@H]1CO (stereo partly specified)	inactive	inactive	inactive	inactive	inactive	inactive	
